# Measurements reported in PubChem BioAssay AID743126 (The Scripps Research Institute Molecular Screening Center, 2013).
# Screen size: about 370,000 compounds; about 2,100 (0.57%) were called active. The sample as a whole holds a higher share of actives than the screen did. A number with no mark means an inactive call.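 Rule for the calls: active = inhibition above mean plus 3 SD of compounds lying within the high and low control bounds (cut at about 19% in these data); inactive = the rest.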
# Target: Group 3 secretory phospholipase A2 (Homo sapiens) (UniProt Q9NZ20)
# Assay: human group III sPLA2 inhibitors, primary screen, biochemical, QFRET, BODIPY PC-A2 liposome substrate (AID 743126);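 note: 0% = median of test compound wells and 100% = no enzyme DMSO wells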
# Conditions: QFRET BODIPY PC-A2 liposome hydrolysis, fluorescence; at 12.2 µM; hits give high values
# Chain of Group 3 secretory phospholipase A2 (Homo sapiens) (Q9NZ20 whole entry, looked up): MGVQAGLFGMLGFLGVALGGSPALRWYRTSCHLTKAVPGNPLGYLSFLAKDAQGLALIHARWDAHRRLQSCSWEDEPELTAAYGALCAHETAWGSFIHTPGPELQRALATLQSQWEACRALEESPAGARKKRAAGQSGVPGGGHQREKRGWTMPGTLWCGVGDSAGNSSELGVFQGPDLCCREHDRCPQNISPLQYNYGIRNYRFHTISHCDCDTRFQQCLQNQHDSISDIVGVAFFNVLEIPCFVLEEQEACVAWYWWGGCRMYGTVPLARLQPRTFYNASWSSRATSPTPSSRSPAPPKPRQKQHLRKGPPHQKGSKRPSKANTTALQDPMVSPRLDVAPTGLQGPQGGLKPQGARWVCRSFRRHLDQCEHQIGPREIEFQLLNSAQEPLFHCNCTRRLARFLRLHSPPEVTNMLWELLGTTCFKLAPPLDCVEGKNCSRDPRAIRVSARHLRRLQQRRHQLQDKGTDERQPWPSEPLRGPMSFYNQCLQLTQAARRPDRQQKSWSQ
row,SMILES,inhibition
1,CSc1ccc(C=Nn2c(-c3ccc(F)cc3)n[nH]c2=S)cc1,6.63%
2,O=C1Nc2ccccc2OC1CC(=O)N1CCCCCCC1 (centres undefined),1.64%
3,CCC[C@H]1C(=O)CC[C@@]23CCCN2C(=O)CCC[C@@H]13,9.16%
4,CC(C)(C)OC(=O)NCCc1ccccc1/C=C/S(=O)(=O)NCc1ccc(F)cc1,-1.5%
5,O=S(=O)(c1ccccc1)N1CCC(c2nc3ccccc3o2)CC1,-1.51%
6,CCc1ccccc1NC(=O)CSc1nnc(-c2cccs2)o1,0.47%
7,CCOc1ccc2[nH]c(=S)sc2c1,23.5% (active)
8,O=C(NNC(=O)C1C2CCC(C2)C1C(=O)O)c1ccc(Cl)cc1 (centres undefined),4.75%
9,CC(C)=CCCC1(C)C=Cc2c(ccc3c2[nH]c2cc(O)c(C)cc23)O1 (centres undefined),22.9% (active)
10,O=C(NNC(=S)Nc1ccc(Br)cc1Cl)c1ccco1,26.4% (active)
11,CCc1ccc(-c2nn(-c3ccccc3)cc2CSC(=N)N)cc1,15.7%
12,COc1ccc(C(N)c2csc(NC(=O)Nc3cccc(C(F)(F)F)c3)n2)cc1 (centres undefined),27.4% (active)
13,c1coc(CCNc2ncnc3ccc(-c4ccc5c(c4)OCO5)cc23)c1,-19.4%
14,Nc1[nH]c(C(=O)c2ccccc2)c(-c2ccc(Br)cc2)c1C(=O)NC1CC1,25.4% (active)
15,C[C@H](C(=O)N(C)c1ccccc1)[C@@H](O)c1ccc(Cl)cc1,-2.63%
16,Cc1ccc(OCc2nnc(SC/C=C/c3ccccc3)n2Cc2ccco2)cc1,-14.9%
17,C[C@@H]1CN([C@@H](C)CO)C(=O)c2cccc(NC(=O)Nc3cccc4ccccc34)c2O[C@H]1CN(C)S(=O)(=O)c1ccccc1F,-21.9%
18,C/C(Cc1ccccc1)=N\NC(=O)CNC(=O)c1ccc2c(c1)OCCO2,-4.8%
19,C/C(=N\NC(=O)CSc1nc2ccccc2c(=O)n1-c1ccccc1C)c1cccs1,25.2% (active)
20,Cc1cccc(NC(=S)NCCc2ccc(F)cc2)c1C,8.1%
21,CC(C)(C)c1ccc(CSc2nnc(-c3cccs3)o2)cc1,-0.56%
22,Cc1cccc(NC(=S)NCCN(C2CCCCC2)C2CCCC2)c1,23.8% (active)
23,COc1ccccc1-c1cnn2c(N3CCOCC3)cc(C)nc12,17.5%

row,SMILES,inhibition
1,C=CCN1C(=O)[C@@H](CC(=O)N2CCN(C(=O)OCC)CC2)[C@]2(C(=O)OCC)CCCCC/C=C/12,3.8%
2,C#CCCN([C@H](C(=O)OC)C(C)C)S(=O)(=O)c1ccc(F)cc1Br,3.19%
3,CCOc1ccc(N(CC(=O)Nc2c(C)n(C)n(-c3ccccc3)c2=O)S(=O)(=O)c2ccc(Cl)s2)cc1,-3.41%
4,CCOc1ccc(NS(=O)(=O)c2ccc(C)c(C(N)=O)c2)cc1,2.14%
5,NC(=O)C1(Nc2ccc(-c3ccccc3)cc2)CCCC1,0.79%
6,O=C1CC[C@@]23CCCN2C(=O)CCC[C@H]3[C@H]1Cc1ccccc1,3.91%
7,COc1ccnc(C(=O)N2CCC(Oc3cccnc3)CC2)c1,3.64%
8,N=C(N)SCc1cccc2ccccc12,35.3% (active)
9,Cc1ccccc1-n1c(SCC(=O)Nc2cccc3ccccc23)nc(O)cc1=O,-4.85%
10,CCCCn1c(=S)[nH]c2ccccc2c1=O,25.3% (active)
11,O=C(CN1CCCc2ccccc21)NCc1ccc(F)cc1,7.05%
12,CCOC(=O)NN1C(=O)c2ccccc2NC1c1cccc(O)c1 (centres undefined),-3.61%
13,Cc1ccc2[nH]c(C(=O)O)c(NC(=O)c3ccccc3[N+](=O)[O-])c2c1,-10.3%
14,O=C(C1CCN(S(=O)(=O)c2ccccc2)CC1)N1CCN(C2CCCCC2)CC1,8.19%
15,COc1cccc2c(C)c(C(=O)O)[nH]c12,-1.9%
16,C[C@@H](NC(=O)c1ccccc1OCC(=O)Nc1ccc(I)cc1)C(=O)N(C)Cc1ccccc1,-8.83%
17,COc1cccc(CNCCc2c[nH]c3ccccc23)c1OCc1ccccc1F,-6.09%
18,CCN(CC)C(=O)CC[C@H]1CC[C@]2(CCCN(Cc3ccc(Cl)cc3)C2)O1,6.37%
19,COc1cccc(Cn2cc(COC(=O)Nc3ccc(F)cc3)nn2)c1,-7.76%
20,O=C(NCC(=O)N1CCN(c2ncc(C(F)(F)F)cc2Cl)CC1)c1ccc(Br)o1,-1.88%
21,CCOC(=O)C1=C(C)NC2=C(C(=O)CC(C)(C)C2)C1c1ccc2c(c1)OCO2 (centres undefined),14.4%
22,CCOC(=O)NC(=O)/C(C#N)=C\c1ccccc1,22.2% (active)
23,CN(C)C(=S)Nc1ccc(Br)cc1Cl,1.77%

row,SMILES,inhibition
1,CC(NC(=O)COC(=O)C1CCN(S(=O)(=O)c2ccccc2C(F)(F)F)CC1)c1ccccc1 (centres undefined),-13.3%
2,CCC(=O)Nc1ccc2c(c1)C(=O)N(C)[C@@H]1CC[C@@H](CC(=O)NCCc3ccccc3)O[C@H]1CO2,4.64%
3,CC(C)c1ccc(Nc2nnc(SCC(=O)c3nnc(-c4ccccc4)o3)s2)cc1,22.6% (active)
4,CC(Sc1nncn1C)C(=O)Nc1ccccc1-c1ccccc1 (centres undefined),1.14%
5,Cc1ccccc1NC(=O)C1CCN(c2ncccn2)CC1,19.5% (active)
6,O=C(Nc1ccc(Br)cc1)OCCN1C(=O)CCC12CCC(c1ccccc1)CC2 (centres undefined),-1.44%
7,O=C(CSc1nnc(SCc2ccc(Cl)cc2)s1)N/N=C/c1ccccc1Cl,-4.99%
8,Cc1cccc(N2CCN(C(=O)c3ccccc3NC(=O)C3CCCCC3C(=O)O)CC2)c1 (centres undefined),7.57%
9,CCOc1ccc(-n2c(SCC(=O)Nc3cc(C)c(NC(=O)c4ccccc4)cc3OC)nnc2-c2cccc(Cl)c2)cc1,2%
10,CCOc1ccc(Oc2c(Cl)cnn(-c3ccc(C)cc3)c2=O)cc1,8.12%
11,CCC(NC(=O)C1C2C=CC3(CN(Cc4ccccc4)C(=O)C13)O2)c1ccccc1 (centres undefined),-3.46%
12,Cc1cc(C(=O)NN=C/C=C/c2ccco2)n[nH]1,13%
13,CCCCCOc1ccc(CSC2=NCCN2)cc1[N+](=O)[O-],-1.57%
14,CC(C)c1cc(N=O)cc(C(C)C)c1O,-42.9%
15,COC(=O)C1CN(Cc2cn(Cc3ccc(F)cc3)nn2)CCS(=O)(=O)N1Cc1ccc(Cl)cc1 (centres undefined),-11.8%
16,CCOC(=O)[C@]12CCCC3=C1N(CCC3)C(=O)[C@@H](CC(=O)NCc1cccs1)C2,-0.88%
17,O=C(NCCCNC(=O)NC1CCCCC1)NC1CCCCC1,6.47%
18,Cc1ccc(C(=O)NC23CC4CC(CC(C4)C2)C3)c(Cl)c1,15.2%
19,COC(=O)C[C@@H]1CC[C@H]2[C@@H](COc3ccc(NS(=O)(=O)CC(F)(F)F)cc3C(=O)N2C)O1,6.09%
20,COc1ccc(CN2C/C(=C/c3ccccc3)N3C(=O)C[C@@H](c4ccccc4)N=C23)c(OC)c1,-11.6%
21,Cc1cc(NS(=O)(=O)c2ccc(NC(=O)CSc3nnc(SCc4ccc(F)cc4)s3)cc2)nc(C)n1,-29.3%
22,NC(=O)C1(C(N)=O)OC1c1ccc(Cl)cc1Cl (centres undefined),-4.76%
23,O=C(CSc1ccccc1F)NC1CCS(=O)(=O)C1 (centres undefined),1.4%

row,SMILES,inhibition
1,Cc1nc(CNc2ncnc3ccc(-c4ccc5c(c4)OCO5)cc23)cs1,-8.39%
2,O=S1(=O)c2c(cccc2N2CCSCC2)Oc2ccccc2CN1Cc1cn(Cc2ccc(F)cc2)nn1,2.55%
3,Cc1ccc(-c2nnc(SCC(=O)Nc3ccc(Oc4ccccc4)cc3)n2Cc2ccco2)cc1,-6.88%
4,CC(=O)c1cc(-c2ccc3ccccc3c2)c(=O)n2c1CCC2,-7.07%
5,COc1cc(C(=O)NNC(=O)c2ccc(S(=O)(=O)N3CCCCC3)cc2)cc(OC)c1OC,-8.86%
6,O=c1cnnc(Nc2ccccc2)[nH]1,6.17%
7,Cc1ccc(C2=CCN(C)C(=O)N2c2ccc(Cl)cc2)cc1,-5.31%
8,CCOC(=O)C1(Cc2cccc(OC)c2)CCCN(C(=O)CCSC)C1 (centres undefined),19.5% (active)
9,COc1ccc(C(=O)NC(=S)NNC(=O)c2c(-c3ccccc3)noc2C)cc1,19.5% (active)
10,CCOc1ccc(Br)cc1CSC(=N)N,34.9% (active)
11,CCOc1ccc(/C=N/NC(N)=S)cc1,19.5% (active)
12,O=C(NNC(=O)C1CCN(c2ncccn2)CC1)c1ccccc1,-1.66%
13,CCN(CC)S(=O)(=O)c1cc(C(=O)Nc2ccccn2)ccc1C,-0.99%
14,COC(=O)[C@]12C[C@H](CC(=O)N3CCOCC3)C(=O)N(Cc3ccc(Cl)cc3Cl)C1=C[C@H](C(C)C)O[C@@H]2C1CC1,-5.59%
15,CCN(C(=O)[C@@H](C1CC1)[C@@H](O)c1ccc2ccccc2c1)c1ccccc1,4.03%
16,Cc1sc2nc(SCC(=O)c3ccc(O)c(O)c3)n(Cc3ccco3)c(=O)c2c1C,23.9% (active)
17,Cc1ccc(-n2c(SCC(=O)Nc3ccc(S(=O)(=O)Nc4nccs4)cc3)nnc2-c2ccccn2)cc1,-36.9%
18,CCOc1ccc(N2CC(C(=O)NCc3ccccn3)CC2=O)cc1 (centres undefined),0.93%
19,Cc1ccc(NCc2n[nH]c(=S)n2-c2ccccc2)cc1Cl,12.3%
20,O=C(CSc1nc2ccccc2n1Cc1ccccc1Cl)N/N=C\c1c[nH]c2ccccc12,-20.9%
